We go through 111 compounds from PubChem BioAssay AID435019 (Southern Research Specialized Biocontainment Screening …, 2010).

A word on the viability: it is a read-out of living cells in per cent, often relative to untreated cells.

The structures appear in SMILES notation. Screen size: about 2,300 compounds; about 1,200 (52%) were called active. So high a share suggests a set chosen from earlier hits. Some of the results follow. Measured potencies and affinities stand elsewhere. Values without a mark were called inactive. How the calls were made is not given here.

The nature of this assay: mammalian cell cytotoxicity, dose response, cytotoxicity control for M. tuberculosis inhibitor project (AID 435019).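 Further: 0% = background wells and 100% = vehicle-treated cells; lower values mean fewer viable cells so more cytotoxicity.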 The following applies: cytotoxicity counter-screen; series mostly up to 40 µM; viability: at the top concentration.
Take `COC(=O)C(C)Oc1cc(C)ccc1COc1ccc(-n2nc(C)n(C(F)F)c2=O)cc1` (stereo unspecified): the “viability” value was 87.3%.

`Cc1[nH]n(-c2ccccc2)c(=S)c1C=NCCCN=Cc1c(C)[nH]n(-c2ccccc2)c1=S`: the “viability” value was 96.7%.

Consider `CC1=NN(c2ccccc2)C(=O)/C1=C\c1c(C)[nH]n(-c2ccccc2)c1=O`, for which the “viability” value was 83.9%.

On to `O=C(NC1CCN(C(=O)N2c3ccccc3Sc3ccccc32)CC1)c1ccccc1F`, for which the “viability” value was 86.3%.

Consider `Oc1ccc(/C=N/NC(=S)N2CCOCC2)cc1`, for which the “viability” value was 84.3%.

In the case of `CC1CCN(c2nc(Cl)nc(Nc3ccc([N+](=O)[O-])cc3)n2)CC1`, the “viability” value was 88.8%.

As for `O=c1c2cc(Br)cc(Br)c2oc2nc3n(c(=O)c12)CCCS3`, the “viability” value was 100%.

As to `Cc1ccc(C2=NNC3(CCOC(C)(C)C3)S2)cc1` (stereo unspecified), the “viability” value is 106%.

In the case of `Cc1cccc2c1N(CCCOc1ccc(C(C)(C)C)cc1)C(=O)C2=O`, the “viability” value was 84%.

Regarding `CCOc1ccc(N/C(C)=C/C(=O)c2ccc3c(c2)OCCO3)cc1`, the “viability” value was 97.4%.

On to `Cc1ccc(NN=C2c3ccccc3-c3ccccc32)cc1`, for which the “viability” value is 92%.

`CC1(c2nnc(-c3ccncc3)o2)CC(c2ccccc2)=NO1` (stereo unspecified): the “viability” value is 92.3%.

Consider `Cc1ccnc(NC(=O)COc2ccc3c(c2)CCC3)c1`, for which the “viability” value was 97.4%.

Take `O=C1C(Cl)=C(N2CCOCC2)C(=O)N1c1cccc(Cl)c1`: the “viability” value was 91.6%.

As for `O=C(CN1CCN(c2ccc(F)cc2)CC1)N1CCC(Cc2ccccc2)CC1`, the “viability” value was 85.5%.

For the compound `COc1ccc(/C=N/OCC(=O)OCC(=O)N(C)c2ccccc2)cc1`, the “viability” value was 91.8%.

In the case of `O=C1C2C(c3ccccc3)(C(=O)N1c1ccc(Cl)cc1)C2(c1ccccc1)c1ccccc1` (stereo unspecified), the “viability” value was 90.5%.

With `CC1(c2ccc(OC(F)F)cc2)NC(=O)N(CC(=O)c2ccc3c(c2)OCO3)C1=O` (stereo unspecified), the “viability” value is 93.4%.

Take `COc1ccc(NC2(c3ccc(Cl)cc3)C(=O)c3ccccc3C2=O)cc1`: the “viability” value was 94.8%.

For `COC(=O)CCn1c(C)cc(C(=O)COc2ccccc2C(N)=O)c1C`, the “viability” value is 81.6%.

In the case of `c1ccc(-c2ccccc2OCCCCn2ccnc2)cc1`, the “viability” value is 80.4%.

In the case of `CCCn1nnnc1NC(=O)c1ccc(C)cc1Cl`, the “viability” value is 90.1%.

As for `CCCc1cc2c(cc1NC(=O)c1ccccc1Cl)OCO2`, the “viability” value was 91.1%.

As for `Nc1nc(-c2cccc(F)c2)cs1`, the “viability” value was 87.4%.

With `NC1=NC[C@H](Cc2ccc(O)cc2)N1CCc1cccc2ccccc12`, the “viability” value was 85%.

Take `N#CC1=C(N)NC(SCC(=O)c2ccccc2)=C(C#N)C12CCCC2`: the “viability” value is 82.1%.

Consider `CCOC(=O)CSC1=C(C#N)C(c2ccc(C)cc2)C2=C(CCCC2=O)N1` (stereo unspecified), for which the “viability” value is 95.6%.

`CCOC(=O)CSc1nnc(NC(=O)c2ccc3c(c2)OCO3)s1`: the “viability” value was 93.7%.

As to `C=C(C)C1CCC(C)=C1COC(=O)Nc1ccccc1` (stereo unspecified), the “viability” value is 81.2%.

Consider `Cc1ccc(C(=O)OCc2nnc(-c3ccccc3)o2)s1`, for which the “viability” value was 94.3%.

Regarding `CC(C)C(=O)Nc1cccc(-c2nc3ccccc3c(=O)o2)c1`, the “viability” value is 101%.

For the compound `CCOC(=O)c1ccc(N2CC(O)=C(c3nc4ccccc4c(=O)[nH]3)C2=N)cc1`, the “viability” value is 94.1%.

With `O=C(CSc1nn(-c2ccc(F)cc2)c(=S)s1)NCC1CCCO1` (stereo unspecified), the “viability” value was 92.4%.

For `Cc1nn(-c2ccccc2)c(Cl)c1/C=N/NC(=O)c1ccc(CNc2ccccc2)o1`, the “viability” value was 96.3%.

Consider `Cc1ccc(C(=O)CCC(=O)OCC(=O)Nc2c(C)nn(-c3ccccc3)c2C)cc1`, for which the “viability” value was 101%.

On to `CCOC(=O)C(/C=C(\C#N)C(=O)OCC)=C(/N)N1CCN(c2ccc(Cl)cc2)CC1`, for which the “viability” value is 90.8%.

`CCN1CCN(c2oc(COc3ccc(-c4ccccc4)cc3)nc2C#N)CC1`: the “viability” value was 81.5%.

In the case of `Clc1ccc(-c2cc3ccccc3nc2N2CCCC2)cc1`, the “viability” value was 85.9%.

For `O=C1C2C(C(=O)N1/N=C/c1ccc([N+](=O)[O-])o1)C1C=CC2C12CC2` (stereo unspecified), the “viability” value is 99%.

Take `COC(=O)CSc1nnc(-c2sc3cc(OC)ccc3c2Cl)n1C`: the “viability” value is 102%.

In the case of `CNC(=O)COC(=O)c1ccc(-c2nc3ccccc3s2)s1`, the “viability” value is 87.3%.

Take `COc1ccc(COC(=O)CCNC(=O)c2ccc(Cl)cc2)cc1`: the “viability” value was 97.3%.

Turning to `CNC(=O)c1csc(-c2ccc(Cl)cc2)n1`, the “viability” value is 84.6%.

Turning to `C/C(=N\Nc1ccc(Cl)c(Cl)c1)c1ccc(-n2ccnc2)cc1`, the “viability” value was 87.4%.

Regarding `CNc1ncnc2c1ncn2[C@@H]1O[C@H](CO)[C@@H](O)[C@H]1O`, the “viability” value was 119%.

For the compound `O=C(CCSc1ccccn1)c1ccccc1`, the “viability” value is 90.3%.

On to `O=C(OCC#CCSc1nnc(-c2cccc3ccccc23)o1)c1cccs1`, for which the “viability” value was 86.7%.

In the case of `O=C(CCC(=O)NC1CCCCCCC1)Nc1nnc(C(F)(F)F)s1`, the “viability” value is 86.1%.

Regarding `CCOc1ccc(NC(=S)NC23CN4CN(CN(C4)C2)C3)cc1`, the “viability” value was 96.7%.

On to `COc1ccc(S(=O)(=O)N(C)CC(=O)NCCCn2ccnc2)cc1Cl`, for which the “viability” value is 95.1%.

`CCCOc1ccc(N2CC(C(=O)Nc3ccccn3)CC2=O)cc1` (stereo unspecified): the “viability” value is 97.3%.

For `Nc1ccc(S(=O)(=O)Nc2cnc3ccccc3n2)cc1`, the “viability” value is 100%.

Regarding `CCOc1ccc(N2C(=O)CS/C2=C(\C(Cl)=C(Cl)Cl)[N+](=O)[O-])cc1`, the “viability” value is 98.2%.

As for `COc1ccc(C(=O)Cn2nc(CNc3ccc(Br)cc3)[n+]3c2CCCCC3)cc1`, the “viability” value is 97.4%.

In the case of `CCc1nnc(NS(=O)(=O)c2ccc(N/C=C\C(=O)c3cccc(OC)c3)cc2)s1`, the “viability” value was 81.3%.

Turning to `COc1ccc(C2CC2/C(C)=N/OC(=O)c2ccc(F)cc2)cc1` (stereo unspecified), the “viability” value was 107%.

`CCCCCC(=O)Nc1cccc2ccccc12`: the “viability” value was 93.4%.

Regarding `COc1cc(N=Nc2ccc3ccccc3c2)ccc1O`, the “viability” value was 81%.

`CCOc1cccc2cc(C(=O)Nc3nccs3)c(=O)oc12`: the “viability” value was 101%.

For `O=C(O)Cc1cnc[nH]1`, the “viability” value is 91.7%.

In the case of `O=C(CCl)c1ccc2c(c1)CCN2C(=O)C1CCCCC1`, the “viability” value was 82.9%.

Turning to `COc1ccccc1/C=C/C1=NC(=C\C=C/c2ccccc2)/C(=O)O1`, the “viability” value was 94.2%.

Take `C(=C\c1ccccc1)/C=N/Nc1nc2ccccc2s1`: the “viability” value was 83.8%.

Regarding `COc1ccc(C2CC(=O)C3=C(C2)NC(C)=C(C#N)C3c2ccc(N(C)C)cc2)cc1` (stereo unspecified), the “viability” value was 84.2%.

For the compound `CCOc1ccc(N=CC2=C(O)CC(c3ccco3)CC2=O)cc1` (stereo unspecified), the “viability” value was 101%.

Take `Nc1c(C(=O)Nc2ccc(Br)cc2)sc2nc(-c3ccco3)ccc12`: the “viability” value was 90.5%.

For the compound `CCCCCCc1cc2cc(C(=O)NCc3ccccc3)c(=N)oc2cc1O`, the “viability” value was 96%.

`Cc1ccc(NC2Sc3ccccc3NC2=O)cc1Cl` (stereo unspecified): the “viability” value is 83.3%.

For the compound `O=C(C[n+]1ccccc1)NNc1ccccc1`, the “viability” value is 102%.

For `CN(C)C(=O)c1ccc(NC(=O)COC(=O)c2cc3c(s2)CCCCC3)cc1`, the “viability” value was 94.3%.

Regarding `Cc1ccc(NC(=O)COC(=O)c2ccc(=O)n(Cc3ccccc3)n2)cc1F`, the “viability” value is 99.3%.

With `COC(=O)c1ccc(Cn2cc(C(F)(F)F)cc([N+](=O)[O-])c2=O)cc1`, the “viability” value was 101%.

On to `COc1ccc(C(=O)COC(=O)[C@H](C)Nc2ccc(C(F)(F)F)cc2[N+](=O)[O-])cc1`, for which the “viability” value is 97.9%.

Take `CCOC(=O)CSc1nsc(SCC(=O)OCC)c1C#N`: the “viability” value was 96.2%.

As for `CCOc1ccc(N=c2scc(-c3ccccc3)n2CCO)cc1`, the “viability” value is 96%.

Take `Oc1ccc2cc(Br)ccc2c1CN1CCCC1`: the “viability” value was 84.9%.

`CSc1cc(-c2ccncc2)nc(-c2ccc(Cl)cc2)c1`: the “viability” value was 84.4%.

In the case of `Cc1ccnc(NC(=O)CCc2c[nH]c3ccccc23)c1`, the “viability” value was 82.8%.

Regarding `Cn1ccc(=Nc2ccc(NC(=O)c3ccc(N=c4ccn(C)c5ccc([N+](=O)[O-])cc45)cc3)cc2)cc1`, the “viability” value is 90.8%.

For `CCOC(=O)C1CCCN(c2ncnc3c2cnn3-c2ccc(OC)cc2)C1` (stereo unspecified), the “viability” value was 98.5%.

Consider `COc1ccc(-c2nnc(SCC(=O)N3CCc4ccccc4C3)o2)cc1`, for which the “viability” value is 85.6%.

`CCOC(=O)N1CCN=C1SCc1ccc(C(F)(F)F)cc1`: the “viability” value was 94.8%.

For the compound `COc1ccc(-c2nnc(NC(=O)c3ccc([N+](=O)[O-])o3)o2)c(OC)c1`, the “viability” value was 82.6%.

For `O=[N+]([O-])c1ccc(-n2cnc3ccccc32)c([N+](=O)[O-])c1`, the “viability” value is 95%.

On to `Cc1ccc(S(=O)(=O)N(C)c2ccc(OCC(=O)OCc3ccc(C#N)cc3)cc2)cc1`, for which the “viability” value was 95.1%.

Consider `CC(/C=C/c1ccccc1)=N\NC(N)=S`, for which the “viability” value is 93.2%.

As to `CC1CCC/C(=N\NC(=S)Nc2ccccc2)C1` (stereo unspecified), the “viability” value is 88.5%.

As for `O=C(OCCN1C(=O)c2ccccc2C1=O)c1cc2ccccc2o1`, the “viability” value was 99.3%.

With `CCN(CC)S(=O)(=O)c1ccc(/C=C/C(=O)OCC#N)cc1`, the “viability” value was 91.9%.

On to `Cc1ccnc(N2CCC(C(=O)Nc3cccc(C(F)(F)F)c3)CC2)n1`, for which the “viability” value was 84.4%.

Take `CCOC(=O)c1c(/N=C/N(C)C)sc(/C=N/Nc2ccccc2)c1-c1ccccc1Cl`: the “viability” value was 83.2%.

Consider `CCOC(=O)NNc1ccccc1`, for which the “viability” value is 101%.

Take `COC(=O)C1C2c3ccccc3OC1(C)N=c1s/c(=C/c3cnn(C)c3C)c(=O)n12` (stereo unspecified): the “viability” value was 96.6%.

As to `CCc1cc2c(=O)c(-c3cnn(-c4ccccc4)c3)c(C)oc2c(CN2CCCCC2)c1O`, the “viability” value was 93.9%.

Take `CC(NC(=O)c1ccccc1Br)C1CC2CCC1C2` (stereo unspecified): the “viability” value is 91.3%.

`O=C(OCc1nc2ccccc2s1)c1ccc(Br)o1`: the “viability” value was 93%.

`Cc1cc(/C=C/C(=O)O)c(C)n1-c1ccc(Cl)cc1`: the “viability” value is 95.7%.

`CNc1cccccc1=S`: the “viability” value is 90.6%.

On to `NC(=O)CSc1nnc(COc2ccc3ccccc3c2)o1`, for which the “viability” value was 92.6%.

In the case of `Cc1c(O)c(=O)n(-c2ccccc2)n1C`, the “viability” value was 99.9%.

On to `COc1ccc2c(c1)CCc1c(C(=O)Nc3c(C)n(C)n(-c4ccccc4)c3=O)noc1-2`, for which the “viability” value was 91.4%.

Take `CC(C)(C)c1ccc(C(=O)CSc2n[nH]c(=O)[nH]c2=O)cc1`: the “viability” value was 90.6%.

With `Cc1ccccc1Cn1ccc(=NCc2ccccc2)cc1`, the “viability” value was 94.5%.

Regarding `CC(=O)n1cc(/C=C2/N=C(c3ccccc3)OC2=O)c2ccccc21`, the “viability” value was 87.7%.

As for `O=C(CN1CCCCC1)Nc1nnc(-c2ccc([N+](=O)[O-])cc2)s1`, the “viability” value is 84.5%.

For the compound `Cc1ccc(NC(=O)Cc2ccc(-c3ccccc3)cc2)nc1`, the “viability” value was 92.4%.

Turning to `CSc1cccc(NC(=O)CCS(=O)(=O)c2cccc3nonc23)c1`, the “viability” value was 92.1%.

In the case of `COC(=O)c1ccc(-n2cnc3ccccc32)nc1`, the “viability” value is 85%.

With `COc1ccc(N2CCN(C(=O)c3ccc(CNc4c(N5CCOCC5)c(=O)c4=O)cc3)CC2)cc1`, the “viability” value is 94.8%.

For the compound `CN(C)c1ccc(/C=C2\N=C(C(C)(C)C)OC2=O)cc1`, the “viability” value was 92%.

On to `CCC(C)N1CCC2(CC1)N=c1c(c3c4c5c(C)c(O)c3c(O)c1=NC(=O)C(C)=CC=C[C@H](C)[C@H](O)[C@@H](C)[C@@H](O)[C@@H](C)[C@H](OC(C)=O)[C@H](C)[C@@H](OC)C=CO[C@@](C)(O5)C4=O)N2` (stereo partly specified), for which the “viability” value is 85.8%.
